Bioassay records: PubChem, National Center for Advancing Translational Sciences (NCATS)
Most compounds without a hit are left out; they make up all but 4.5% or so of the library.
HEK293 cAMP ctrl – qHTS Assay for Agonists of the Thyroid Stimulating Hormone Receptor: Activators of Intracellular cAMP Concentrations in Parental HEK 293. parental HEK293 CNG cAMP sensor, membrane potential fluorescence. Potency, µM (top dose mostly 57.1 µM), hits mostly activators. 73,000 tested, 2.5% active; further: nearly all actives have a fitted effect of over 55% in size
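Parental HEK 293 cells stably expressing a modified CNG channel (no TSHR) report cAMP rise as membrane depolarization. Membrane potential dye with 100 uM RO 20-1724 was loaded for 60 min at room temperature, then compound added for 30 min; fluorescence read at 590 nm.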
GBA activity – Glucocerebrosidase. Potency, µM. Lysosomal acid glucosylceramidase (Homo sapiens), P04062. 48,000 tested, 1.1% active. purified enzyme, resorufin glucoside fluorescence (screen aimed at inhibitors), 20 min. AID 360, 2006; in the data active means potency below about 15 µM; inconclusive means mostly about 16 µM to 33 µM;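 further: the screen sought inhibitors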
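Wild-type enzyme at 0.2 nM final in 50mM citric acid/KH2PO4, 10mM sodium taurocholate, 0.01% tween-20, pH 5.9, with resorufin beta-D-glucopyranoside at 30 uM final. Compounds titrated, 20 min at RT, red fluorescence read; AC50 from titration.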
ERK AVP block – qHTS Assay for Inhibitors of the ERK Signaling Pathway using a Homogeneous Screening Assay. AID 995, 2007. Potency, µM (doses to about 57.5 µM), most hits filed as inhibitors. 72,000 tested, 0.99% active. HEK293-V1b, vasopressin-stimulated pERK AlphaScreen; further: nearly all actives have a fitted effect of over 55% in size
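HEK293 cells stably expressing V1b receptor, preincubated 30 min at 37 °C with compound, then stimulated 5 min with 25 nM vasopressin. Phospho-ERK by AlphaScreen SureFire after 5 h RT; normalized to DMSO and vasopressin; AC50 by Hill fit.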
TSHR agonist – qHTS Assay for Agonists of the Thyroid Stimulating Hormone Receptor; Potency, µM (top dose mostly 57.1 µM), hits mostly activators; HEK293-CNG-TSHR cells (CNG channel as cAMP sensor), membrane potential dye, cAMP; 73,000 tested, 0.48% active; AID 926, 2007; active means well fitted activation curve with a large enough effect in the main read-out, with a control signal flat, not every such curve was filed as active; inconclusive means small, poorly fitted or top-dose-only effect, or a change in a side signal; inactive means no such curve, though single readings can be large or run the other way; reference of the percent scale not stated here;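 further: the control signal comes from parental cells without the receptor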
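HEK 293 cells stably expressing TSHR and a modified CNG channel, with CNG-only parental cells as counterscreen, were preloaded 60 min at room temperature with membrane potential dye containing 100 uM RO 20-1724. Compound exposure was 30 min, and depolarization was read as fluorescence at 590 nm.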
Caspase-7 inhib – qHTS Assay for Allosteric/Competitive Inhibitors of Caspase-7. recombinant caspase-7, Ac-DEVD-AFC fluorescence rate. Potency, µM (highest dose often 57.5 µM), actives largely listed as inhibitors. 75,000 tested, 0.02% active. AID 889, 2007; active means well fitted inhibition curve with a large enough effect in the main read-out, with a control signal flat, not every such curve was filed as active; inconclusive means small, poorly fitted or top-dose-only effect, or a change in a side signal
Caspase-1 inhib – qHTS Assay for Allosteric/Competitive Inhibitors of Caspase-1 | P29466 | Caspase-1 enzyme, Ac-WEHD-AFC fluorogenic rate | Potency, µM (top dose mostly 57.5 µM), usual class: inhibitors | 75,000 tested, 0.03% active | AID 900, 2007
A number is an active result; – = inactive; ? = inconclusive; · = no result shown; [ ] = remark or other dose. Unless noted, the call rests on the fitted dose curve; in most records, active means well fitted curve in the direction sought with a large enough effect; inconclusive means small, poorly fitted or top-dose-only effect, or another doubt; inactive means no such curve, though single readings can be large; an effect the other way counts as inactive or inconclusive.

SMILES	HEK293 cAMP ctrl	GBA activity	ERK AVP block	TSHR agonist	Caspase-7 inhib	Caspase-1 inhib
COc1cc2c(cc1OC)-c1cc(Nc3ccc4c(c3)OCCO4)nc(=O)n1CC2	–	–	10µM	·	–	–
O=C(NC1CCCCC1)C(c1ccccc1F)N(Cc1ccco1)C(=O)Cn1nnc2ccccc21 (stereo not given)	20µM	·	–	?	–	–
COC(=O)C1=NOC2(C=C(Br)C(OC)=C(Br)C2=O)C1 (stereo not given)	–[11.4 µM]	·	–[11.5 µM]	–[11.4 µM]	–[11.5 µM]	–[11.5 µM]
CCc1nnc(NC(=O)c2ccc(COc3ccccc3)o2)s1	–	–	–	–	–	–
COC(=O)c1ccc(C#CC(NP(=O)(c2ccccc2)c2ccccc2)c2ccccc2)cc1 (stereo not given)	?	·	–	?	–	–
CCOC(=O)c1ccccc1NC(=O)CSc1nnnn1C1CCCCC1	31.6µM	–	–	?	–	–
Cc1cnc(CNc2cc(-c3ccccc3CN(C)C)ncn2)cn1	?	·	–	?	–	–
CC(=O)Nc1cccc(-c2nnc(-c3ccccc3)o2)c1	?	14	–	?	–	–
COc1ccc(S(=O)(=O)c2ccc(OC)c(OC)c2)cc1OC	?	–	15.8µM	?	–	–
O=C(NCCc1ccc2c(c1)OCO2)C1CCN(S(=O)(=O)c2ccc(Cl)cc2)CC1	13µM	–	–	?	–	–
COc1ccc2[nH]cc(CCNc3cc(-c4ccccc4C(F)(F)F)ncn3)c2c1	–	·	–	–	–	–
COc1ccc(C/C(O)=C(\C#N)c2nc3ccccc3s2)cc1	32µM	–	–	?	–	–
COC(=O)c1c(C(=O)OC)c2cc(C)ccn2c1Cl	20µM	–	–	?	–	–
Cc1cccc(-n2c(O)c(C=Nc3ccc4c(c3)OCO4)c3ccccc3c2=O)n1	–	–	–	–	?	?
CCn1c(N2CCN(S(=O)(=O)c3ccccc3C(F)(F)F)CC2)nc2ccccc21	?	–	32µM	?	–	–
C[C@@H]1CC[C@H]2C(=O)N3[C@@H](CC[C@@H](C)[C@@H]3c3ccc(Br)cc3)C(=O)N2[C@@H]1c1ccc(Br)cc1	–[11.4 µM]	·	–[11.5 µM]	–[11.4 µM]	–[11.5 µM]	–[11.5 µM]
O=C(NCc1ccco1)C(c1ccccc1)N(CC1CCCO1)C(=O)Cn1nnc2ccccc21 (stereo not given)	–	–	–	–	–	–
Cc1cc(=O)oc2c(C)c(OCC(=O)N(C)C)ccc12	–	–	–	–	–	–
Cc1cc(C)nc(-n2nc(C)cc2Nc2ccccc2)n1	–	–	–	–	–	–
COc1ccc(S(=O)(=O)Nc2ccc(C)cc2)cc1OC	–	–	–	–	–	–
Cc1ccnc(SCC(=O)Nc2sc3c(c2C#N)CCCC3)n1	20µM	–	–	?	–	–
CCOc1ccc(C2C=C(c3ccc(C)cc3)Nc3ncnn32)cc1 (stereo not given)	20µM	–	–	?	?	·
COc1ccc(C2SCCN2S(=O)(=O)c2ccc(F)cc2)cc1OC (stereo not given)	–	–	12.6µM	–	–	–
COc1ccc(OC2C=CC(C#Cc3ccc(Br)cc3)OC2CO)c(C(C)(C)C)c1 (stereo not given)	–[11.4 µM]	·	?	–[11.4 µM]	–[11.5 µM]	–[11.5 µM]
COCCOC(=O)C1=C(C)NC(=O)NC1c1cn(-c2ccccc2)nc1-c1cccs1 (stereo not given)	–	–	–	–	–	–
CCCCN(CC)S(=O)(=O)c1cccc2cccnc12	20µM	·	·	?	–	–
COc1ccc(N(CC(=O)Nc2cc(C)on2)S(=O)(=O)c2cc(C)ccc2C)cc1	–	?	–	25µM	–	–
Cc1noc(C)c1C(=O)N1CCC2(CCCN(Cc3ccc(C#N)cc3)C2)CC1	–	·	–	–	–	–
COC(=O)c1[nH]c2ccc(Cl)cc2c1NC(=O)CN1CCC(C(N)=O)CC1	15.8µM	–	–	?	–	–
